# According to the supplement of paper PMC3616981:
# ± gives the standard deviation of the averaged measurements.
# Compound: CC(C)c1cccc(C(C)C)c1N1C(=O)c2ccc(O)cc2C1=O
# Experiment: BioMAP readout fold decrease vs vehicle (vehicle/treated); higher = stronger decrease of the readout vs vehicle (values <1 mean increase)
# Conditions: 1.48 µM
# Protocol: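 BioSeek BioMAP human primary cell (co-)culture systems (3C, 4H, LPS, SAg, BE3C, CASM3C, hDFCGF, KF3CT) treated with 5HPP-33 at 1.48, 4.44, 13.3 and 40 µM. Read-outs are protein levels by ELISA, proliferation and SRB total protein. Duplicate rows per assay are averaged as replicates. Tested in ToxCast Phase II for this study; exposure time not stated.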
# 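Also: Co-cultures of keratinocytes, bronchial epithelial and smooth muscle cells, fibroblasts, HUVECs and PBMCs under stimuli like LPS, TNF-α, IFN-γ, IL-1β, TGF-β or EGF, SRB reflecting cytotoxicity.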
row,Target,BioMAP readout fold decrease
1,3C_SRB,0.983 ± 0.018
2,3C_Proliferation,1.29 ± 0.074
3,KF3CT_ICAM1,0.999 ± 0.092
4,BE3C_MMP1,1.073 ± 0.0092
5,BE3C_MIG,0.992 ± 0.016
6,CASM3C_MCP1,1.07 ± 0.045
7,LPS_TNFa,0.955 ± 0.077
8,BE3C_tPA,0.995 ± 0.012
9,BE3C_uPA,1.07 ± 0.019
10,3C_VCAM1,1.05 ± 0.029
11,BE3C_TGFb1,1.05 ± 0.079
12,LPS_IL8,1.07 ± 0.0052
13,CASM3C_HLADR,0.895 ± 0.021
14,LPS_MCSF,1.081 ± 0.0067
15,hDFCGF_SRB,1 ± 0.034
16,CASM3C_MIG,0.9799 ± 0.0029

row,Target,BioMAP readout fold decrease
1,CASM3C_TissueFactor,1.0008 ± 0.00028
2,3C_IL8,0.994 ± 0.019
3,KF3CT_IP10,0.9935 ± 0.0028
4,CASM3C_uPAR,1.15 ± 0.1
5,BE3C_SRB,0.9933 ± 0.0058
6,CASM3C_VCAM1,1.05 ± 0.029
7,SAg_MCP1,1.08 ± 0.023
8,SAg_CD38,1.01 ± 0.025
9,LPS_MCP1,1.03 ± 0.028
10,LPS_CD40,1.33 ± 0.17
11,4H_SRB,1.05 ± 0.014
12,CASM3C_MCSF,1.06 ± 0.033
13,hDFCGF_MIG,1.01 ± 0.012
14,3C_MCP1,1.04 ± 0.015
15,LPS_PGE2,0.966 ± 0.071

# Same assay, conditions: 4.44 µM
row,Target,BioMAP readout fold decrease
1,3C_SRB,1.13 ± 0.012
2,3C_Proliferation,3.56 ± 0.043
3,KF3CT_ICAM1,1.03 ± 0.037
4,BE3C_MMP1,1.01 ± 0.017
5,BE3C_MIG,1 ± 0.021
6,CASM3C_MCP1,1.137 ± 0.0029
7,LPS_TNFa,0.923 ± 0.036
8,BE3C_tPA,0.805 ± 0.042
9,BE3C_uPA,1.017 ± 0.0048
10,3C_VCAM1,1.15 ± 0.027
11,BE3C_TGFb1,1.09 ± 0.061
12,LPS_IL8,0.942 ± 0.0096
13,CASM3C_HLADR,0.797 ± 0.061
14,LPS_MCSF,1.32 ± 0.11
15,hDFCGF_SRB,0.959 ± 0.0096
16,CASM3C_MIG,0.9517 ± 0.009

row,Target,BioMAP readout fold decrease
1,CASM3C_TissueFactor,1.023 ± 0.0054
2,3C_IL8,0.925 ± 0.011
3,KF3CT_IP10,1.06 ± 0.035
4,CASM3C_uPAR,1.21 ± 0.037
5,BE3C_SRB,0.9934 ± 0.0085
6,CASM3C_VCAM1,1.0767 ± 0.00049
7,SAg_MCP1,0.997 ± 0.021
8,SAg_CD38,1.34 ± 0.061
9,LPS_MCP1,1.01 ± 0.012
10,LPS_CD40,1.67 ± 0.1
11,4H_SRB,1.12 ± 0.016
12,CASM3C_MCSF,1.14 ± 0.044
13,hDFCGF_MIG,1.01 ± 0.0026
14,3C_MCP1,0.986 ± 0.0064
15,LPS_PGE2,0.863 ± 0.057

# Same assay, conditions: 13.3 µM
row,Target,BioMAP readout fold decrease
1,3C_SRB,1.46 ± 0.018
2,3C_Proliferation,6.1 ± 0.28
3,KF3CT_ICAM1,0.9245 ± 0.0078
4,BE3C_MMP1,0.9184 ± 0.0038
5,BE3C_MIG,1.036 ± 0.0018
6,CASM3C_MCP1,1 ± 0.016
7,LPS_TNFa,1.26 ± 0.13
8,BE3C_tPA,1.1 ± 0.071
9,BE3C_uPA,1.027 ± 0.0098
10,3C_VCAM1,1.33 ± 0.03
11,BE3C_TGFb1,1.117 ± 0.0036
12,LPS_IL8,0.805 ± 0.015
13,CASM3C_HLADR,1.41 ± 0.07
14,LPS_MCSF,1.686 ± 0.0043
15,hDFCGF_SRB,1.19 ± 0.017
16,CASM3C_MIG,0.96395 ± 0.0005

row,Target,BioMAP readout fold decrease
1,CASM3C_TissueFactor,1.04 ± 0.026
2,3C_IL8,0.7655 ± 0.0039
3,KF3CT_IP10,1.39 ± 0.016
4,CASM3C_uPAR,1.29 ± 0.05
5,BE3C_SRB,1.0272 ± 0.001
6,CASM3C_VCAM1,1.19 ± 0.023
7,SAg_MCP1,0.892 ± 0.0095
8,SAg_CD38,2.26 ± 0.16
9,LPS_MCP1,1.02 ± 0.016
10,LPS_CD40,2.699 ± 0.02
11,4H_SRB,1.25 ± 0.031
12,CASM3C_MCSF,1.03 ± 0.035
13,hDFCGF_MIG,1.02 ± 0.027
14,3C_MCP1,0.8619 ± 0.0073
15,LPS_PGE2,0.841 ± 0.037

# Same assay, conditions: 40 µM
row,Target,BioMAP readout fold decrease
1,3C_SRB,2.09 ± 0.16
2,3C_Proliferation,7.03 ± 0.41
3,KF3CT_ICAM1,1.08 ± 0.062
4,BE3C_MMP1,0.854 ± 0.0042
5,BE3C_MIG,1.36 ± 0.19
6,CASM3C_MCP1,0.9734 ± 0.002
7,LPS_TNFa,1.56 ± 0.35
8,BE3C_tPA,1.59 ± 0.073
9,BE3C_uPA,1.15 ± 0.042
10,3C_VCAM1,2.03 ± 0.072
11,BE3C_TGFb1,1.32 ± 0.1
12,LPS_IL8,1.02 ± 0.053
13,CASM3C_HLADR,2.61 ± 0.45
14,LPS_MCSF,2.21 ± 0.14
15,hDFCGF_SRB,2.06 ± 0.21
16,CASM3C_MIG,1.03 ± 0.015

row,Target,BioMAP readout fold decrease
1,CASM3C_TissueFactor,1.22 ± 0.015
2,3C_IL8,1.132 ± 0.0075
3,KF3CT_IP10,7.16 ± 0.78
4,CASM3C_uPAR,2.6 ± 0.26
5,BE3C_SRB,1.1579 ± 0.0011
6,CASM3C_VCAM1,1.55 ± 0.021
7,SAg_MCP1,4.61 ± 0.68
8,SAg_CD38,5.07 ± 0.81
9,LPS_MCP1,2.69 ± 0.19
10,LPS_CD40,4.12 ± 0.32
11,4H_SRB,1.44 ± 0.041
12,CASM3C_MCSF,2.01 ± 0.034
13,hDFCGF_MIG,1.42 ± 0.031
14,3C_MCP1,0.919 ± 0.018
15,LPS_PGE2,0.776 ± 0.044
